# “And” between values parts separate entries of the source, which are not always exact repeats. Equal values may be shown once. More than one record can exist for a structure, and the calls need not agree. The source made the active and inactive calls. Rule for the calls: active = hit-call score of the fitted dose curve at least 0.9, where 1 is the maximum; inactive = score below 0.9.
# Legend:
# [1] = read-out: Monocyte Chemoattractant Protein-1 (MCP1), CCL2 (gene 6347); assay: BSK_SAg_MCP1: BioMAP Diversity Plus: SAg Assay for Monocyte Chemoattractant Protein-1 (MCP1) Biomarker Activity (AID 2283090); settings: primary human HUVEC with PBMC; actives raise or lower the signal
# Summary of the method: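 Values derive from bidirectional fitting of ELISA-measured MCP1 against DMSO controls. Readings were taken 24 h after dosing human vascular endothelial cells co-cultured with peripheral blood mononuclear cells under superantigen stimulation.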
# [2] = read-out: E-selectin (Homo sapiens) (UniProt P16581); assay: BSK_SAg_Eselectin: BioMAP Diversity Plus: SAg Assay for Eselectin Biomarker Activity (AID 2283091); settings: primary human HUVEC with PBMC; actives raise or lower the signal
# Summary of the method: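 E-selectin ELISA readout at 24 h post-dosing in human umbilical vein endothelial cell/PBMC co-culture; gain or loss of signal fitted relative to DMSO baseline.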
# [3] = read-out: Monokine induced gamma interferon (MIG), CXCL9 (gene 4283); assay: BSK_SAg_MIG: BioMAP Diversity Plus: SAg Assay for Monokine induced gamma interferon (MIG) Biomarker Activity (AID 2283092); settings: primary human HUVEC with PBMC; actives raise or lower the signal
# Summary of the method: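 HUVEC plus human PBMC co-culture, chemicals dosed and MIG (CXCL9) quantified by ELISA at 24 h. Bidirectional curve fitting against DMSO as negative control and baseline, so both gain and loss of signal count as activity.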
# [4] = BSK_SAg_PBMCCytotoxicity: PBMC Cytotoxicity Assessment in the BioMAP Diversity Plus: SAg Assay (AID 2283093); settings: primary human HUVEC with PBMC;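 note: PBMC viability measured as Alamar Blue reduction fluorescence at 546/580 nm; fitted both ways against DMSO so a hit may be loss or gain of signal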;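 for AC50: PBMC superantigen activated with SEB plus TSST-1 one hour after compound addition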
# Summary of the method: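 Alamar Blue reduction (6 h, ex/em 546/580 nm) read after 90 h culture of PBMC pre-dosed 1 h then stimulated with SEB plus TSST-1, 20 ng/mL each. Gain or loss of signal fitted relative to DMSO.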
# [5] = read-out: Interleukin-8 (IL8), CXCL8 (gene 3576); assay: BSK_SAg_IL8: BioMAP Diversity Plus: SAg Assay for Interleukin-8 (IL8) Biomarker Activity (AID 2283094); settings: primary human HUVEC with PBMC; actives raise or lower the signal
# Summary of the method: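 HUVEC/PBMC co-culture, 24 h post-dose; IL-8 by ELISA. Gain or loss of signal fitted bidirectionally vs DMSO baseline.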
# [6] = BSK_SAg_Proliferation: Cell Proliferation Assessment in the BioMAP Diversity Plus: SAg Assay (AID 2283095); settings: primary human HUVEC with PBMC;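 note: relative cell number as total protein by SRB absorbance in sub-confluent culture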
# Summary of the method: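 HUVEC/PBMC co-culture, 96-well. TCA-fixed (10%), 0.1% SRB stain, A560 at 96 h. Protein content used as viability readout; bidirectional fitting vs DMSO control.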
# [7] = BSK_SAg_SRB: Viability Assessment in the BioMAP Diversity Plus: SAg Assay (AID 2283096); settings: primary human HUVEC with PBMC;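 note: cells read one day after compound addition; hits may be either gain or loss of signal compared with DMSO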
# Summary of the method: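 SRB absorbance at 560 nm served as the viability read-out. Cells (HUVEC plus peripheral blood mononuclear cells) were TCA-fixed and stained 24 h post-dosing; activity fitted in both directions against DMSO controls.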
# Chain of E-selectin (Homo sapiens) (P16581 whole entry, looked up): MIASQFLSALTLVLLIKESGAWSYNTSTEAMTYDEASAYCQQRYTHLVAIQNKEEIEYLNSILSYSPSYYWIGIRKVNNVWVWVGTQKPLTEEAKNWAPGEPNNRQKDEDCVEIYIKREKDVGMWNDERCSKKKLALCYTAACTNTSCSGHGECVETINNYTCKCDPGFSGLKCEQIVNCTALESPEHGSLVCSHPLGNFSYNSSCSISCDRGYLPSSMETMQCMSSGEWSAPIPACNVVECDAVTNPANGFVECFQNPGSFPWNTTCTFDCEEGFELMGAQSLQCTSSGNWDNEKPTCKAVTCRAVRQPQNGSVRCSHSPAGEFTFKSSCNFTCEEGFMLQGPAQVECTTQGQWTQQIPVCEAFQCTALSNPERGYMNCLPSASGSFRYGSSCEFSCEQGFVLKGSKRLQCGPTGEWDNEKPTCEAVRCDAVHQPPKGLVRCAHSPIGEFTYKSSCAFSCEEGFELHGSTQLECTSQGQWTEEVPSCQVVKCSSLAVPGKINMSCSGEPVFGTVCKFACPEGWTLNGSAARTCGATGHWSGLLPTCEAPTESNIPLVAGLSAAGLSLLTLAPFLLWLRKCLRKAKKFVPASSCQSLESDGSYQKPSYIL
structure (smiles),measurement,setting,value
O=C(O)C(F)(F)C(F)(F)C(F)(F)C(F)(F)F,outcome,[1],inactive
same,outcome,[2],inactive
same,outcome,[3],inactive
same,outcome,[4],inactive
same,outcome,[5],inactive
same,outcome,[6],inactive
O=C(O)C(F)(F)C(F)(F)C(F)(F)C(F)(F)C(F)(F)C(F)(F)C(F)(F)C(F)(F)C(F)(F)C(F)F,AC50,[1],44.9 µM (active) and 46 µM (active)
same,AC50,[2],54.2 µM (active)
same,outcome,[2],inactive
same,outcome,[3],inactive
same,outcome,[4],inactive
same,AC50,[5],41.6 µM (active) and 47.9 µM (active)
same,AC50,[6],47.8 µM (active) and 54.6 µM (active)
O=S(=O)(OCCOC(F)(F)F)C(F)(F)F,outcome,[1],inactive
same,outcome,[2],inactive
same,outcome,[3],inactive
same,outcome,[4],inactive
same,outcome,[5],inactive
same,outcome,[6],inactive
O=C(O)C(F)(F)C(F)(F)C(F)(F)C(F)(F)C(F)(F)C(F)(F)C(F)(F)C(F)(F)C(F)(F)C(F)(F)C(F)(F)C(F)(F)F,outcome,[1],inactive
same,outcome,[2],inactive
same,outcome,[3],inactive
same,outcome,[4],inactive
same,outcome,[5],inactive
same,outcome,[6],inactive
OCC(F)(F)C(F)(F)C(F)(F)F,outcome,[1],inactive
same,outcome,[2],inactive
same,outcome,[3],inactive
same,outcome,[4],inactive
same,outcome,[5],inactive
same,outcome,[6],inactive
O=C(CC(=O)C(F)(F)C(F)(F)F)C(F)(F)F,outcome,[1],inactive
same,outcome,[2],inactive
same,outcome,[3],inactive
same,outcome,[4],inactive
same,outcome,[5],inactive
same,outcome,[6],inactive
C=CC/C=C/C/C=C/C/C=C/C,outcome,[1],inactive
same,outcome,[2],inactive
same,outcome,[3],inactive
same,outcome,[4],inactive
same,outcome,[5],inactive
same,outcome,[6],inactive
N=C(N)C(F)(F)C(F)(F)C(F)(F)C(F)(F)C(F)(F)C(F)(F)C(F)(F)F,AC50,[1],55 µM (active)
same,outcome,[1],inactive
same,AC50,[2],48.3 µM (active)
same,outcome,[2],inactive
same,AC50,[3],55.4 µM (active)
same,outcome,[3],inactive
same,AC50,[4],45.9 µM (active) and 55.1 µM (active)
same,AC50,[5],55.1 µM (active)
same,outcome,[5],inactive
same,AC50,[6],45 µM (active) and 47.4 µM (active)
O=C(Cl)C(F)(F)C(F)(F)C(F)(F)C(F)(F)C(F)(F)C(F)(F)C(F)(F)C(F)(F)F,AC50,[1],44.8 µM (active) and 43.8 µM (active)
same,outcome,[1],inactive
same,outcome,[2],inactive
same,outcome,[3],inactive
same,outcome,[4],inactive
same,AC50,[5],42.7 µM (active)
same,outcome,[5],inactive
same,outcome,[6],inactive
same,AC50,[7],42.7 µM (active) and 42.8 µM (active) and 30 µM (active)
CCCCCCCCC(F)(F)C(F)(F)C(F)(F)C(F)(F)C(F)(F)C(F)(F)F,outcome,[1],inactive
same,outcome,[2],inactive
same,outcome,[3],inactive
same,outcome,[4],inactive
same,outcome,[5],inactive
same,outcome,[6],inactive
CS(C)(=O)=O,outcome,[1],inactive
same,outcome,[2],inactive
same,outcome,[3],inactive
same,outcome,[4],inactive
same,outcome,[5],inactive
same,outcome,[6],inactive
FC(F)(F)C(F)(F)C(F)(F)CI,outcome,[1],inactive
same,outcome,[2],inactive
same,outcome,[3],inactive
same,outcome,[4],inactive
same,outcome,[5],inactive
same,outcome,[6],inactive
O=C(O)C(F)(F)C(F)(F)C(F)(F)C(F)(F)C(F)(F)C(F)(F)C(F)(F)C(F)(F)C(F)(F)C(F)(F)C(F)(F)C(F)(F)C(F)(F)F,outcome,[1],inactive
same,outcome,[2],inactive
same,outcome,[3],inactive
same,outcome,[4],inactive
same,outcome,[5],inactive
same,outcome,[6],inactive
FC(F)(F)C(F)(F)C(F)(F)C(F)(F)C(F)(F)C(F)(F)CCS,outcome,[1],inactive
same,outcome,[2],inactive
same,outcome,[3],inactive
same,outcome,[4],inactive
same,outcome,[5],inactive
same,outcome,[6],inactive
CCCCNc1ccccc1,outcome,[1],inactive
same,outcome,[2],inactive
same,outcome,[3],inactive
same,outcome,[4],inactive
same,outcome,[5],inactive
same,outcome,[6],inactive
CC(CCl)OP(=O)(OC(C)CCl)OC(C)CCl (centres undefined),outcome,[1],inactive
same,outcome,[2],inactive
same,outcome,[3],inactive
same,outcome,[4],inactive
same,outcome,[5],inactive
same,outcome,[6],inactive
OCCCC(F)(F)C(F)(F)C(F)(F)F,outcome,[1],inactive
same,outcome,[2],inactive
same,outcome,[3],inactive
same,outcome,[4],inactive
same,outcome,[5],inactive
same,outcome,[6],inactive
FC(F)(F)C(F)(F)C(F)(F)C(F)(F)CCI,outcome,[1],inactive
same,outcome,[2],inactive
same,outcome,[3],inactive
same,AC50,[4],41.9 µM (active)
same,outcome,[4],inactive
same,outcome,[5],inactive
same,AC50,[6],30 µM (active)
same,outcome,[7],inactive
O=P(O)(O)OCCC(F)(F)C(F)(F)C(F)(F)C(F)(F)C(F)(F)C(F)(F)F,outcome,[1],inactive
same,outcome,[2],inactive
same,outcome,[3],inactive
same,outcome,[4],inactive
same,outcome,[5],inactive
same,outcome,[6],inactive
OCC(F)(F)C(F)(F)C(F)(F)C(F)(F)C(F)(F)C(F)(F)F,outcome,[1],inactive
same,outcome,[2],inactive
same,outcome,[3],inactive
same,outcome,[4],inactive
same,outcome,[5],inactive
same,outcome,[6],inactive
CC(C)(C)C(=O)CC(=O)C(F)(F)C(F)(F)C(F)(F)F,outcome,[1],inactive
same,AC50,[2],41.1 µM (active)
same,outcome,[2],inactive
same,outcome,[3],inactive
same,AC50,[4],53.9 µM (active)
same,outcome,[4],inactive
same,outcome,[5],inactive
same,outcome,[6],inactive
same,outcome,[7],inactive
FC(F)(F)C(F)(F)C(F)(F)C(F)(F)C(F)(F)C(F)(F)C(F)(F)Br,outcome,[1],inactive
same,outcome,[2],inactive
same,outcome,[3],inactive
same,outcome,[4],inactive
same,outcome,[5],inactive
same,outcome,[6],inactive
O=C(O)C(F)(OC(F)(F)C(F)(OC(F)(F)C(F)(OC(F)(F)C(F)(F)C(F)(F)F)C(F)(F)F)C(F)(F)F)C(F)(F)F (centres undefined),outcome,[1],inactive
same,outcome,[2],inactive
same,outcome,[3],inactive
same,outcome,[4],inactive
same,outcome,[5],inactive
same,outcome,[6],inactive
OCC(F)(F)C(F)(F)C(F)(F)C(F)(F)C(F)(F)C(F)F,outcome,[1],inactive
same,outcome,[2],inactive
same,outcome,[3],inactive
same,outcome,[4],inactive
same,outcome,[5],inactive
same,outcome,[6],inactive
CCCCCCCOC(=O)c1ccccc1C(=O)OCCCCCCC,outcome,[1],inactive
same,outcome,[2],inactive
same,outcome,[3],inactive
same,AC50,[4],3.28 µM (active)
same,outcome,[5],inactive
same,outcome,[6],inactive
CCc1ccc(C(c2ccc(CC)cc2)C(Cl)Cl)cc1,AC50,[1],31.8 µM (active)
same,AC50,[2],26 µM (active)
same,AC50,[3],33.6 µM (active)
same,AC50,[4],14.5 µM (active)
same,outcome,[5],inactive
same,AC50,[6],8.44 µM (active)
FC(F)(F)C(F)(F)C(F)(F)N(C(F)(F)C(F)(F)C(F)(F)F)C(F)(F)C(F)(F)C(F)(F)F,outcome,[1],inactive
same,outcome,[2],inactive
same,outcome,[3],inactive
same,outcome,[4],inactive
same,outcome,[5],inactive
same,outcome,[6],inactive
O=C(O)C(F)(F)C(F)(F)F,outcome,[1],inactive
same,outcome,[2],inactive
same,outcome,[3],inactive
same,outcome,[4],inactive
same,outcome,[5],inactive
same,outcome,[6],inactive
O=S(=O)(O)C(F)(F)C(F)(F)C(F)(F)C(F)(F)C(F)(F)C(F)(F)C(F)(F)F,outcome,[1],inactive
same,outcome,[2],inactive
same,outcome,[3],inactive
same,outcome,[4],inactive
same,outcome,[5],inactive
same,outcome,[6],inactive
COC(=O)CCC(F)(F)C(F)(F)C(F)(F)C(F)(F)F,outcome,[1],inactive
same,outcome,[2],inactive
same,outcome,[3],inactive
same,outcome,[4],inactive
same,outcome,[5],inactive
same,outcome,[6],inactive
CCc1c(Br)c(Br)c(Br)c(Br)c1Br,outcome,[1],inactive
same,outcome,[2],inactive
same,outcome,[3],inactive
same,outcome,[4],inactive
same,outcome,[5],inactive
same,outcome,[6],inactive
C=CC(F)(F)C(F)(F)C(F)(F)C(F)(F)C(F)(F)C(F)(F)C(F)(F)C(F)(F)C=C,outcome,[1],inactive
same,outcome,[2],inactive
same,outcome,[3],inactive
same,outcome,[4],inactive
same,outcome,[5],inactive
same,outcome,[6],inactive
FC(F)(I)C(F)(F)C(F)(F)C(F)(F)I,outcome,[1],inactive
same,AC50,[2],44.1 µM (active)
same,outcome,[2],inactive
same,outcome,[3],inactive
same,AC50,[4],46.9 µM (active) and 50.1 µM (active)
same,outcome,[4],inactive
same,AC50,[5],30 µM (active)
same,outcome,[5],inactive
same,AC50,[6],54.2 µM (active) and 54.1 µM (active) and 46.5 µM (active)
O=C(O)C=C(C(F)(F)F)C(F)(F)F,AC50,[1],18.8 µM (active)
same,outcome,[1],inactive
same,AC50,[2],26.8 µM (active) and 22.9 µM (active)
same,outcome,[3],inactive
same,outcome,[4],inactive
same,AC50,[5],30 µM (active) and 20 µM (active)
same,AC50,[6],43 µM (active) and 27.2 µM (active)
CCCCCCOC(=O)c1ccccc1O,AC50,[1],27.6 µM (active) and 45.1 µM (active)
same,AC50,[2],38.3 µM (active) and 39.5 µM (active)
same,outcome,[3],inactive
same,AC50,[4],36.9 µM (active) and 44.8 µM (active)
same,AC50,[5],38.2 µM (active)
same,outcome,[5],inactive
same,AC50,[6],38.7 µM (active) and 45.4 µM (active)
same,AC50,[7],42.4 µM (active)
same,outcome,[7],inactive
O=C(O)C(F)(F)C(F)(F)C(F)(F)F,outcome,[1],inactive
same,outcome,[2],inactive
same,outcome,[3],inactive
same,outcome,[4],inactive
same,outcome,[5],inactive
same,outcome,[6],inactive
same,outcome,[7],inactive
OCCCC(F)(F)C(F)(F)C(F)(F)C(F)(F)C(F)(F)C(F)(F)C(F)(F)F,AC50,[1],43.2 µM (active) and 46.3 µM (active)
same,AC50,[2],44.2 µM (active) and 38.8 µM (active)
same,AC50,[3],54 µM (active) and 50.8 µM (active)
same,AC50,[4],14.4 µM (active) and 14.8 µM (active)
same,AC50,[5],23.3 µM (active) and 50.1 µM (active)
same,AC50,[6],16.8 µM (active) and 16.3 µM (active)
same,AC50,[7],51.4 µM (active) and 44.9 µM (active)
